NPC1 prom act = activates the NPC1 promoter; Huh7 NPC1 promoter luciferase reporter, 24 h; Potency, µM (series often up to 9.22 µM), without a hit: at the top dose activation, actives largely listed as activators; hit rate 2.4% among 320,000; further: % of control where 0% means no effect; nearly all actives have a fitted effect of over 60% in size
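Stable NPC1-promoter luciferase Huh7 line; cpd (DMSO) 24 h, 37 °C, 5% CO2; Amplite luciferase reagent 10 min RT; luminescence readout. qHTS format.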
ELG1 genotoxic = inducers of genotoxicity in HEK293T ELG1-luciferase cells. HEK293T ELG1-luciferase reporter, luminescence, 16 h. Potency, µM (highest dose often 46 µM), inactives show at the top dose activity change, positive = activation, hits mostly activators. hit rate 1.3% among 330,000. AID 504466; further: % of control where 0% means no effect; nearly all actives have a fitted effect of over 60% in size
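Cells (2,000/well) expressing the ELG1-luciferase fusion are dosed by pin tool and kept 16 hr at 37 °C, 5% CO2. Signal comes from ONE-Glo luciferase reagent after 30 min at room temperature.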
Rab9 prom act = Rab9 promoter activation. Huh7 Rab9 promoter-luciferase reporter, luminescence, 24 h. Potency, µM (top dose mostly 9.22 µM), for inactives: at the top dose activation, negative = inhibition, actives largely listed as activators. hit rate 2.8% among 320,000. AID 485297; further: % of control where 0% means no effect; nearly all actives have a fitted effect of over 60% in size
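Measured in stably transfected Huh7 cells bearing a Rab9 promoter–luciferase construct: 24 h compound treatment at 37 °C, followed by luminescence detection.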
FLuc modulator = inhibits or activates purified firefly luciferase, miR-21 counter-screen | P08659 | purified FLuc, Km substrates, luminescence inhibition | Potency, µM (series often up to 57.5 µM), inactives show top-dose activity change, negative = inhibition, most hits filed as inhibitors | hit rate 6.9% among 360,000 | AID 588342;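 further: plate controls were vehicle for no effect and reference inhibitor for full effect; nearly all actives have a fitted effect of over 55% in size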
Target sequence (P08659 whole entry, looked up): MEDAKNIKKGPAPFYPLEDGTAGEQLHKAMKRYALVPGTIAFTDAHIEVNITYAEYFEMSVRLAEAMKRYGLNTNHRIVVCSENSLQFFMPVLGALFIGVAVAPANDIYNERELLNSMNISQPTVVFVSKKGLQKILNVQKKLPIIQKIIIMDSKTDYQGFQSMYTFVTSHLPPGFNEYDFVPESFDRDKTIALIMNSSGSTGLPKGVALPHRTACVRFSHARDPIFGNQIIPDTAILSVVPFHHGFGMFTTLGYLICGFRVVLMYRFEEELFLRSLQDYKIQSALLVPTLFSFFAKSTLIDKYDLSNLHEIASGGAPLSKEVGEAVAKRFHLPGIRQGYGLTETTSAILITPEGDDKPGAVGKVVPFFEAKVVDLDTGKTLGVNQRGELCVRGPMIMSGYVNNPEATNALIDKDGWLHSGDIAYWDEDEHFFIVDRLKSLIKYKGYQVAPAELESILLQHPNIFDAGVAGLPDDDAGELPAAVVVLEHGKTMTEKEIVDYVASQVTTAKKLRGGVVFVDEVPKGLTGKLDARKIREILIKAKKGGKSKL
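Biochemical qHTS of compounds, final roughly 60 µM downward over six points, against 10 nM purified firefly luciferase using Km concentrations of substrates (10 uM D-luciferin, 10 uM ATP) in Tris acetate pH 7.5 buffer; luminescence output.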
SMN2 splice enh = increases expression of the SMN2 splice variant. HEK293 SMN2-luciferase splicing reporter, luminescence, 30-36 h. Potency, µM (titrated, usually from 46.1 µM), without a hit: at the top dose activity change, positive = activation, actives largely listed as activators. hit rate 2.8% among 210,000. AID 1458; further: % of control where 0% means no effect; nearly all actives have a fitted effect of over 55% in size
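qHTS luciferase splicing reporter: luminescence rises when SMN2 exon 7 is included in transfected HEK293 cells. Compound exposure lasted 30-36 h at 37C, with 4.5 mM final sodium butyrate as control, followed by a ONE-Glo read.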
* marks the source's active call; other numbers are inactive results; ? = inconclusive; nt = no result shown; [ ] = remark or other dose. Only some compounds are listed: those with a hit (about 7.5% of all), similar ones and a draw of the others. The call rests on the fitted dose curve; in most records, active means well fitted curve in the direction sought with a large enough effect; inconclusive means small, poorly fitted or top-dose-only effect, or another doubt; inactive means no such curve, though single readings can be large; an effect the other way counts as inactive or inconclusive. Potency means the concentration at half of the fitted maximal effect.

SMILES	NPC1 prom act	ELG1 genotoxic	Rab9 prom act	FLuc modulator	SMN2 splice enh
CCOc1ccc2ccccc2c1/C=N/NC(=O)CNC(=O)c1ccccc1O	1%	-8%	-1%	-3%	nt
Cc1cccc(N2CCN(C(=O)c3ccc(NC(=O)c4nsc5ccccc45)cc3)CC2C)c1 (stereo unspecified)	nt	nt	nt	4.8µM*	nt
CC(OC(=O)/C=C/c1ccccc1)C(=O)Nc1ccc2c(c1)OCCO2 (stereo unspecified)	0%	1%	-4%	0%	nt
CCN(CC)S(=O)(=O)c1nnc(NC(=O)COc2ccc(Cl)cc2)s1	nt	nt	nt	2.4µM*	nt
O=C(O)c1ncc(-c2ccccc2)cn1	-2%	1%	-3%	-14%	-9%
Brc1csc(/C=N/Nc2nc3ccccc3s2)c1	5µM*	?	3.2µM*	1.2µM*	2.8µM*
Cc1ccc(NC(=O)/C=C/c2ccc3c(c2)OCO3)nc1	2.5µM*	?	2.5µM*	2.1µM*	2.8µM*
COC(=O)c1ccc(NC(=O)c2ccc3c(c2)OCO3)cc1	2.8µM*	6.5µM*	?	?	?
CC1=C(CC[C@H](C)CO)O[C@@H]2C[C@@H]3[C@H]4CC[C@H]5C[C@@H](O)CC[C@]5(C)[C@@H]4CC(=O)[C@@]3(C)[C@@H]12	nt	nt	nt	nt	-1%[9.22 µM]
CC(C)(C)c1ccc(S(=O)(=O)CCc2ccccn2)cc1	?	21µM*	?	17µM*	9%
CCn1cc(CNC(=O)c2cc(COc3ccc(F)cc3F)on2)cn1	-5%	-6%	-7%	-3%	nt
COc1ccc(S(=O)(=O)Nc2cc(C)on2)cc1	-1%	-1%	-1%	0%	nt
Cc1cc(NC(=O)c2ccccc2)no1	?	?	?	24µM*	nt
CCOC(=O)c1c(NC(=S)Nc2ccc(Cl)cc2)sc(C)c1C	1%	5%	0%	3%	6%
O=Cc1cn(-c2ccccc2)nc1-c1ccncc1	2%	1%	0%	-19%	?
O=C(Oc1ccc(-c2cnc3ccccc3n2)cc1)c1ccc(Br)o1	?	9.2µM*	27%	?	?
C/C(=C\c1ccccc1)C(=O)n1nnc2ccccc21	-1%	1%	8%	19µM*	-3%
CCC(=O)c1ccc(N2CCC(C)CC2)c(F)c1	8%	13%	29%	21µM*	nt
Cc1c(C(=O)N2C[C@@H](C)O[C@@H](C)C2)oc2c(F)cccc12	?	?	?	15µM*	nt
ON=C1CCCCC1	nt	nt	nt	nt	-9%
CCCCSc1nnc(CNC(=O)C23CC4CC(CC(C4)C2)C3)n1Cc1ccccc1	-4%	-9%	-2%	4%	-21%
CCN(CCCNC(=O)CSc1cc(=O)n(CC)c2ccccc12)c1cccc(C)c1	nt	nt	nt	-16%	-28%
CC(=O)Nc1ccc(/C=N/Nc2nc3ccccc3[nH]2)cc1	?	-8%	?	12µM*	-29%
CCOC(=O)Cn1nc(NC(=O)c2ccc(C(=O)OC)cc2)cc1C	?	18%	17%	11µM*	nt
Cc1ccc(S(=O)(=O)N2CCN(C(=O)c3c(-c4ccccc4)noc3C)CC2)c(C)c1	-4%	-4%	0%	2%	nt
SMILES	NPC1 prom act	ELG1 genotoxic	Rab9 prom act	FLuc modulator	SMN2 splice enh
CCc1cccc(NC(=O)c2ccc(CN3C(=O)C(C)=C(c4ccc(OC)cc4)S3(=O)=O)cc2)c1	nt	nt	nt	-8%	nt
C=CCc1c(C)nc(C)nc1N/N=C/c1ccccc1	0%	3%	-4%	4%	-2%
CC(=O)Nc1cccc(-c2cn3ccccc3n2)c1	16%	13%	27%	19µM*	?
CN(Cc1nc2ccccc2c(=O)[nH]1)C(=O)c1ccccc1OCc1ccc(Cl)cc1	-2%	-3%	2%	2%	nt
c1ccc(-c2ccc(-c3nc(-c4cccnc4)no3)cc2)cc1	1.3µM*	2.3µM*	?	1.3µM*	13µM*
Cc1noc(-c2ccc(Cl)cc2)c1C(=O)O/N=C(\N)c1ccc(C(C)(C)C)cc1	-38%	-14%	-3%	-5%	nt
Cn1nnnc1SCc1ccc(C(=O)Nc2nccs2)cc1	30%	?	?	15µM*	11µM*
O=C(NCc1ccccc1F)C(=O)NCC(c1ccco1)S(=O)(=O)c1ccccc1 (stereo unspecified)	nt	nt	nt	5%	nt
O=C(NCc1cccnc1)c1ccc(COc2ccccc2Cl)cc1	-1%	0%	-2%	?	-13%
CC1CCN(c2ccc(NC(=S)NC(=O)c3ccco3)cc2)CC1	14%	1%	?	12µM*	-43%
COc1ccc(-c2cc3c(=O)n(CC(=O)NCCCN4CCC(N5CCCCC5)CC4)nc(C)n3n2)cc1	1%	5%	0%	-9%	nt
COc1cccc(/C=C/C(=O)Oc2ccc(C(=O)c3ccc(F)cc3)cc2)c1	-2%	2%	-4%	-10%	10%
COc1ccccc1S(=O)(=O)Nc1cccc(-c2nnc3n2CCCCC3)c1	-3%	-1%	-10%	1%	-3%
COc1ccc(C(=O)Nc2nc3c(s2)CCc2cc(OC)ccc2-3)cc1	nt	nt	nt	7.6µM*	-38%
O=c1[nH]c(/C=C/c2ccc(Br)cc2)nc2ccccc12	0.32µM*	?	0.4µM*	0.17µM*	nt
Cc1cc(NC(=O)COC(=O)[C@@H](NS(=O)(=O)c2ccc(Br)cc2)C(C)C)no1	-1%	-1%	1%	0%	nt
Cc1ccc(C)n1-c1cccc(C(=O)O)c1	-3%	-3%	-4%	1%	19%
Cc1ccccc1OCC(=O)Nc1ccc(-c2nc3ccccc3o2)cc1	nt	nt	nt	-2%	nt
COCCNC(=O)CSc1cn(CC(=O)N2CCCCCC2)c2ccccc12	nt	nt	nt	-3%	nt
CCN1CCN(Cc2ccc(NC(=O)c3cc(NC(=O)c4cc(C)on4)cc(OC)c3)cc2C(F)(F)F)CC1	-5%	?	-1%	?	nt
CC(C)NC(=O)COc1nncc2ccccc12	-3%	4%	2%	1%	11%
Cc1ccc(OCC(=O)Nc2cccc(S(=O)(=O)NC3=NCCCCC3)c2)cc1C	0%	-5%	-1%	15µM*	nt
COc1ccc(-n2ncc3c(N(C)C4CCCCC4)ncnc32)cc1	-16%	?	-10%	0.17µM*	nt
CC(=O)Nc1ccc(CCc2nc3ccccc3[nH]2)cc1	1%	7%	18%	-7%	nt
CC1=NN(C(N)=S)C(=O)C1N=Nc1ccc(Cl)cc1 (stereo unspecified)	4µM*	7.3µM*	4µM*	3.4µM*	nt
CC(C)(C)c1ccc(C(=O)NNC(=O)Cc2cccc3ccccc23)cc1	0%	-22%	1%	15µM*	17%
COc1ccc(-c2cc(C(=O)N3CCCc4ccccc43)no2)cc1OC	-3%	-2%	1%	?	-6%

Screening data (PubChem)
